Source: PubChem BioAssay
Sampled rows, rich in hits. Any-hit rate of the full collection: about 14%.
HCMV inh = blocks human cytomegalovirus replication; HFF cells, HCMV-luciferase reporter, 72 h; hits give low values; activity change, negative = inhibition, % at 57.5 µM; 4.5% of 410,000 active; in the data active = activity change below about -60%; inconclusive = no clear call, values can overlap the other calls; inactive = above about -39%
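Two compound doses tested in HFFs infected with HCMV-luciferase, MOI 1 PFU/cell, 72 h at 37C. Lysate luminescence read with OneGlo; data normalized against buffer-only and 10uM Salinomycin inhibitor controls.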
FBPA Giardia inh = inhibitors of Giardia lamblia fructose-1,6-bisphosphate aldolase; A8B2U2; purified Giardia FBPA; Potency, µM (titrated, usually from 59.6 µM), inactives show top-dose activity, negative = inhibition, most hits filed as inhibitors; 0.71% of 290,000 active; AID 2451; also: potency is read from the fitted curve at half-maximal effect; nearly all actives have a fitted effect of over 55% in size
Target sequence (A8B2U2 whole entry, looked up): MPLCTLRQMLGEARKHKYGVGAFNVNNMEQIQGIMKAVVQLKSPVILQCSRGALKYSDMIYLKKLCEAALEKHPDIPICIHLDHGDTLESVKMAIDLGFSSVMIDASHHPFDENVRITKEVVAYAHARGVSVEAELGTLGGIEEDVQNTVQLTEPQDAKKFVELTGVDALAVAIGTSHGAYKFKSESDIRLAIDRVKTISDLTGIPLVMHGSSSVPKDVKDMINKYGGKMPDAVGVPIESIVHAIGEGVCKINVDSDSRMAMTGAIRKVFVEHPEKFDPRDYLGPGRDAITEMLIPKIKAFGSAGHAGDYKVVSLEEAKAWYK
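Giardia FBPA (40 nM reagent) was preincubated 10 min at RT with compound (up to 57.5 uM final), then substrate plus GAPDH/TPI/NAD/arsenate coupling system with diaphorase/resazurin was added; resorufin fluorescence (525/598 nm) was read after 20 min.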
Pf growth 96h = P. falciparum growth inhibition at 96 hour, primary screen for plastid delayed-death inhibitors; P. falciparum luciferase reporter growth, 96 h; Potency, µM (titrated, usually from 28.7 µM), without a hit: at the top dose activity change, negative = inhibition, actives largely listed as inhibitors; 6.9% of 320,000 active; AID 504834; also: potency is read from the fitted curve at half-maximal effect
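Two-generation exposure (96 h) targets delayed-death phenotype. Reporter parasites carrying integrated firefly luciferase, in red cells at 2% hematocrit and 0.05% parasitemia final, kept at 37 C, 5% CO2; luminescence loss indicates inhibition.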
Pf growth 48h = inhibits P. falciparum growth in the first generation, 48 h; 5.9% of 310,000 active; P. falciparum luciferase growth in erythrocytes, 48 h; Potency, µM (top dose mostly 28.7 µM), for inactives: at the top dose activity change, negative = inhibition, most hits filed as inhibitors; also: potency is read from the fitted curve at half-maximal effect
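Luciferase-expressing parasites in RBCs, 2% Hct / 0.1% parasitemia final; RPMI 1640 + 0.5% Albumax; 37 C, 5% CO2, one generation; luminescence read-out, lower signal = inhibition.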
Sm TGR block = inhibitors of Schistosoma mansoni thioredoxin glutathione reductase; Q962Y6; purified TGR, DTNB reduction, TNB absorbance 405 nm; Potency, µM (series often up to 114 µM), for inactives: at the top dose activity change, negative = inhibition, usual class: inhibitors; 3% of 360,000 active; AID 485364; also: potency is read from the fitted curve at half-maximal effect; nearly all actives have a fitted effect of over 60% in size
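First, TGR (20 nM dispensed) and NADPH were mixed with compound. Second, a 15 min room-temperature incubation followed. Third, further NADPH and then DTNB were added to start the reaction. Finally, TNB absorbance was monitored kinetically.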
* marks the source's active call; other numbers are inactive results; ? = inconclusive; nt = not tested or not shown; [ ] = dose if it differs, or a comment. Unless noted, calls follow the shape of the dose curve; as a rule, active = well fitted curve in the direction sought with a large enough effect; inconclusive = small, poorly fitted or top-dose-only effect, or another doubt; inactive = no such curve, though single readings can be large; an effect the other way counts as inactive or inconclusive. % is scaled to controls: 0 for no effect and ±100 for the full control effect.

SMILES	HCMV inh	FBPA Giardia inh	Pf growth 96h	Pf growth 48h	Sm TGR block
O=[N+]([O-])c1cccc(S(=O)(=O)NCCc2ccccc2)c1	-2.1	11.0%	?	9.5%	-5.9%
CCOCCCNCc1cccc(OCc2ccc(F)cc2)c1	-18.2	4.4%	11.7µM*	?	11.9%
CCn1c(NCc2cc(Br)ccc2NS(=O)(=O)c2ccc(C)cc2)nc2ccccc21	-12.4	nt	4.65µM*	?	3.8%
Cc1ccc(C)n1-c1ccc(N(C)C)cc1	?	?	?	14.3%	31.6µM*
c1ccc(-c2cc3c(ccc4nonc43)nn2)cc1	37.3	9.6%	-11.5%	42.7%	0.0%
Cc1ccc(S(=O)(=O)N[C@H]2COC(=O)[C@H](C)COC(=O)C/C=C\[C@H]2C)cc1	nt	-1.5%[12.9 µM]	nt	nt	nt
Cc1cnc(C(=O)NC2CC(C)(C)Cc3c2cnn3-c2cccc(F)c2)cn1 (centres undefined)	-18.8	nt	?	-4.5%	1.0%
CC(CN1CCCCC1)NC(=O)c1cccs1 (centres undefined)	-4.5	4.4%	-19.2%	-21.6%	4.9%
N#Cc1ccc(S(=O)(=O)N2CCC(C(=O)Nc3cccc(C(=O)NC4CC4)c3)CC2)cc1	13.5	nt	-53.2%	?	4.8%
O=C(NCc1ccco1)C(c1ccco1)N(CCc1ccccc1)C(=O)Cn1nnc2ccccc21 (centres undefined)	-7.2	-0.8%	2.33µM*	?	-24.1%
COc1cc(/C=N/NC(=O)c2nnn(-c3nonc3N)c2C)ccc1OCc1ccc(Cl)cc1	-60.5*	nt	nt	nt	nt
Cc1cccc(NC(=O)CN2C(=O)S/C(=C\c3ccccn3)C2=O)c1	-36.0	4.8%	4.15µM*	-17.4%	-2.9%
COCCn1c(SCC(=O)Nc2cc(C)on2)nc2c(c1=O)SCC2	-9.6	nt	7.7%	-3.8%	0.1%
COc1ccc([N+](=O)[O-])cc1NCc1ccccc1	-33.3	-6.9%	3.29µM*	17.6%	-0.9%
COc1ccc(-c2nc3cnc(N4CCNCC4)nc3n(-c3ccc(OC)cc3)c2=O)cc1	nt	6.2%	nt	nt	nt
COc1ccc(CCNC(=O)C(=O)NCC(c2ccco2)S(=O)(=O)c2ccccc2)cc1OC (centres undefined)	41.7	nt	nt	nt	12.6µM*
CC(Sc1nnc(-c2cccs2)n1N)C(=O)NCC1CCCO1 (centres undefined)	-1.6	nt	-0.7%	28.2%	-1.9%
Cc1cc(C)nc(SCc2nnc(SCC(N)=O)n2Cc2ccco2)n1	-4.6	nt	?	32.3%	-0.4%
CCOC(=O)N1CCN(C(=O)c2ccc(NS(C)(=O)=O)cc2)CC1	27.5	6.8%	27.3%	-2.1%	-3.9%
O=C(NCCNC(=O)c1cc(Cl)ccc1Cl)c1ccccn1	-14.6	-4.9%	4.9%	-1.3%	-0.9%
Nc1nc(O)c(N=Nc2ccc(S(N)(=O)=O)cc2)c(=O)[nH]1	-3.2	4.4%	-7.6%	-20.2%	6.3%
COc1ccc(-n2c(SCC(=O)NCc3ccccc3)nc3ccsc3c2=O)cc1	?	nt	nt	nt	-8.0%
O=C(CSc1nccn1-c1cccc(Cl)c1)Nc1cccc(C(F)(F)F)c1	17.6	nt	nt	nt	9.4%
COc1cc(CNCc2ccncc2)cc(Br)c1OCc1ccccc1F	-90.3*	-28.1%	51.7%	-8.4%	-7.7%
N#Cc1cnc(NN)nc1	-35.4	-26.8%	?	10.4µM*	1.2%
SMILES	HCMV inh	FBPA Giardia inh	Pf growth 96h	Pf growth 48h	Sm TGR block
Cc1cc(NCCCOC(C)C)n2c(nc3ccccc32)c1C#N	-31.1	9.9%	-5.6%	5.22µM*	-17.9%
CC1(C)Cc2nc3sc4c(SCC(=O)NCc5ccco5)ncnc4c3cc2CO1	9.4	-0.9%	nt	73.6%	12.6µM*
COc1ccc(-c2cc(C(=O)N(C)CC(=O)Nc3ccccc3Br)c3ccccc3n2)cc1OC	12.8	nt	9.28µM*	8.28µM*	-0.9%
CCOC(=O)CNC(=O)CSc1nnc(-c2ccco2)n1N	-14.3	6.3%	?	23.3%	-12.7%
COc1ccc(S(=O)(=O)N(C)C[C@@H]2OCCCC[C@H](C)Oc3ccc(NC(=O)Nc4ccc(C(F)(F)F)cc4)cc3C(=O)N([C@H](C)CO)C[C@H]2C)cc1	-14.0	nt	nt	nt	nt
CNC(=O)c1ccc(=O)n(Cc2cccc(C(F)(F)F)c2)c1	-14.3	7.1%	2.3%	2.94µM*	13.3%
CC(C)N(Cc1ccccc1)C(=S)Nc1cccnc1	-30.7	0.7%	7.38µM*	?	-2.3%
CC(C)Oc1ccc(C(=O)N2CCC(c3nc4ccccc4s3)CC2)cc1	13.8	nt	nt	nt	-4.4%
CCN(CC)C(=O)C1=C(C)NC(=S)NC1c1cn(-c2ccccc2)nc1-c1ccc(Cl)cc1 (centres undefined)	0.9	nt	?	4.15µM*	4.9%
CCC1(C)Cc2nc3[nH]c(=S)n(-c4ccccc4)c(=O)c3cc2CO1 (centres undefined)	-63.0*	1.3%	7.38µM*	-6.3%	-0.2%
CC(=O)c1c(C)oc2ccc(N(C(=O)C3CCCCC3)S(=O)(=O)c3cc([N+](=O)[O-])ccc3C)cc12	-28.7	2.9%	3.7µM*	12.0%	-0.3%
COC(=O)c1ccc(NC(=O)CCN2CCN(c3ccccc3)CC2)cc1	35.0	2.6%	-25.9%	?	-26.1%
Cc1cc(NC(=O)C(C)SCC(=O)OCc2ccc(Cl)cc2Cl)no1 (centres undefined)	-13.8	nt	-3.3%	?	-8.8%
CC(C)C[C@H](NC(=O)c1[nH]cnc1C(=O)N[C@@H](Cc1ccccc1)C(=O)OCc1ccccc1)C(=O)OCc1ccccc1	59.2	19.4%	?	?	-8.9%
CN(C)C(CNC(=O)C1CCN(S(=O)(=O)c2ccccc2C(F)(F)F)CC1)Cc1ccccc1 (centres undefined)	-20.2	nt	9.28µM*	?	-3.0%
COc1ccccc1OCCNC(=O)CN(c1cccc(C)c1)S(=O)(=O)c1ccccc1	3.0	nt	-23.5%	14.7µM*	-3.9%
Cc1ccc(C(=O)N/C(=C/c2ccco2)C(=O)NCc2ccco2)cc1	22.7	1.2%	0.3%	13.4%	39.8µM*
Cc1cc(NS(=O)(=O)c2ccc(NC(=O)c3ccco3)cc2)nc(C)n1	2.3	4.0%	-0.6%	nt	-25.2%
COc1ccccc1NC(=O)CSc1nccc(-c2ccco2)n1	16.0	nt	?	?	25.1µM*
CC(C)n1c(-c2ccco2)csc1=Nc1cccnc1	-79.5*	1.9%	5.4%	?	-17.7%
Brc1c(-c2ccccc2)nc2n1Cc1ccccc1-2	-83.9*	-0.7%	180.3%	162.1%	-1.7%
CC(=O)Nc1ccc2c(c1)C(=O)c1ccc(Cl)cc1-2	-24.6	nt	nt	nt	nt
COc1ccc2cc3cc(C(=O)NCc4ccc(C)cc4)oc3nc2c1	-20.8	nt	nt	nt	6.8%
